Here are results for 40 compounds from PubChem BioAssay (NCI).

About 83,000 compounds went through this panel and 20% of them were active in at least one assay; those are over-represented in the sample as a whole.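 How to read the values: 0–100, growth inhibition (40 = 60% inhibited); 0, no net growth; -100 to 0, cell death (-40 = 40% of starting cells died; -100 = all dead).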 The source made the active and inactive calls. Rule for the calls: active = growth percent below 10; inactive = the rest.

The subject of the assay is HL-60(TB) leukemia. As to the kind of experiment: NCI-60 one-dose screen, 48 h (100 = growth as untreated, 0 = no growth, -100 = all killed). Particulars: 10 µM unless noted.
For the compound `CCCCCCCCc1cccc(CC(=O)Nc2ccc(C)cc2C(=O)O)c1`, the growth was 33.5% [25 µM] (inactive).

As to `COc1ccc(C2=NN(c3ccccc3)C(c3ccc(OC)c(OCc4ccccc4)c3)C2)cc1OC` (stereo not given), the growth was 100% (inactive).

As for `CN1CCN(c2ccc(C(=O)/C=C/c3cc(Br)ccc3F)cc2)CC1`, the growth was -22.1% (active).

For the compound `COc1ccc(/C=C/c2nc3ccccc3nc2Nc2cccc(C)c2)cc1`, the growth is 92.8% (inactive).

With `C#C[C@]1(O)CC[C@H]2[C@@H]3CC=C4c5sc(-c6ccc([N+](=O)[O-])cc6)nc5CC[C@]4(C)[C@H]3CC[C@@]21C`, the growth is 23.7% (inactive).

For `Fc1ccc(-c2csc(Nc3cccc(Nc4nc(-c5ccc(F)cc5)cs4)c3)n2)cc1`, the growth is 74.3% (inactive).

As to `c1n[nH]cc1-c1nc2ccc3cn[nH]c3c2c2c1CCCC2`, the growth is 94.4% (inactive).

Turning to `CC(=O)Nc1ccc(C(=O)NC(=S)Nc2ccc(S(N)(=O)=O)cc2)cc1`, the growth was 95.5% (inactive).

As to `C=CC(=O)Nc1ccc(C(=O)/C=C/c2ccc(N(C)CCF)cc2)c(O)c1`, the growth is -32.2% (active).

As to `COc1cc(-c2ccc(/C=N/NC(=O)c3[nH]c4ccc(Br)cc4c3-c3ccccc3)s2)cc(OC)c1OC`, the growth is 99% (inactive).

As for `N#Cc1c(-c2ccc(F)cc2)nc(SCc2ccccc2)nc1N1CCNCC1`, the growth was -14.7% (active).

For `CN1CCN(C(=O)Oc2cc3c(c4ccccc24)[C@H](CCl)CN3C(=O)c2cc3cc(OCCCN4CCC4)ccc3[nH]2)[C@H]2CSSC[C@H]21`, the growth is -22.8% (active).

Turning to `C=C1CC[C@@H]2[C@]3(C)COC(c4cn[nH]c4-c4ccc(C)cc4)O[C@@H]3CC[C@@]2(C)[C@@H]1C/C=C1/C(=O)OCC1O` (stereo not given in full), the growth is 7.26% (active).

Take `CO[C@H]1CSS[C@@H]1Cn1nc(-c2ccc(Oc3ccccc3)cc2)c2c(N)ncnc21`: the growth was 8.96% (active).

As for `O=C(N=Nc1c(O)[nH]c2ccc(Cl)cc12)c1ccc2nc(-c3ccccc3)[nH]c2c1`, the growth is 72.5% (inactive).

`CN(C)c1ccnc(CNCCSC2(c3ccccc3)c3ccccc3C=Cc3ccccc32)c1`: the growth is -42.8% (active).

`CN1CCN(CCS(=O)(=O)Nc2cc(-c3ccc4ncnc(Nc5ccc(F)c(Cl)c5)c4c3)cnc2Cl)CC1`: the growth is 19.2% (inactive).

For the compound `CC(=O)c1cc(C(=O)N2c3ccccc3Sc3ccccc32)n2ccc(C)cc12`, the growth was 33.3% (inactive).

`N#Cc1ccc(-c2nn(-c3ccc(C(=O)O)cc3)cc2CNc2ccc(Cl)cc2)cc1`: the growth was 87.8% (inactive).

As for `O=C(Nc1ccc(I)cc1)Nc1nc2ccc([N+](=O)[O-])cc2s1`, the growth was -37.3% (active).

On to `COc1cccc(C(=O)CSc2nc(-c3ccc(OCc4ccccc4)c(OC)c3)c(C#N)c(=O)[nH]2)c1`, for which the growth is 97.2% (inactive).

As for `C#CCOc1cc(N(CC)CC)ccc1C(C(=O)NC(C)(C)C)N(C(=O)C1CCc2cc(F)ccc2O1)c1ccccc1Br` (stereo not given), the growth is 21.7% (inactive).

As for `COc1cc(CNC(=O)C[C@H](C)CCC=C(C)C)ccc1OCc1cn(-c2ccc(Cl)cc2Cl)nn1`, the growth is 95.5% (inactive).

`COc1c(F)ccc(C(=O)Nc2ccc3nc(NC(=O)C4CCCN(S(=O)(=O)c5ccc(C(F)(F)F)cc5)C4)sc3c2)c1F` (stereo not given): the growth was 101% (inactive).

Turning to `C=C1CC[C@@H]2[C@]3(C)COC(c4cn(-c5ccccc5)nc4-c4ccccc4)O[C@@H]3CC[C@@]2(C)[C@@H]1C/C=C1/C(=O)OC[C@H]1O` (stereo not given in full), the growth was -33.7% (active).

Turning to `O=C(Nc1cccc(-c2cn(-c3ccc4oc(=O)ccc4c3)nn2)c1)Nc1cc(C(F)(F)F)cc(C(F)(F)F)c1`, the growth was 34.3% (inactive).

In the case of `Cc1nc(Nc2ncc(C(=O)Nc3c(C)cccc3Cl)s2)cc(N2CCN(CCCNC(=O)COc3ccc(C4CCC(=O)NC4=O)cc3)CC2)n1` (stereo not given), the growth was 76.3% (inactive).

In the case of `O=C(NCCCCCCCCCC[P+](c1ccccc1)(c1ccccc1)c1ccccc1)c1ccc(-n2nc(-c3ccccc3O)nc2-c2ccccc2O)cc1`, the growth is -29.8% (active).

Consider `CC1(C)CC(=O)C2=C(C1)N(Cc1ccc(C(=O)O)cc1)C1=C(C(=O)CC(C)(C)C1)C2c1ccc(Cl)cc1`, for which the growth was 107% (inactive).

As to `O=C(Cn1c(/C=C/c2ccccc2)nc2ccccc2c1=O)Nc1ccccc1`, the growth is 64.7% (inactive).

`CC(=O)C[n+]1cccc2c3ccccc3ccc21`: the growth was 85% (inactive).

As for `COc1ccccc1C(=O)NN1C(=O)/C(=C/C2=Cc3ccccc3OC2)SC1=S`, the growth is 97.2% (inactive).

For the compound `N#Cc1c(-c2cccc(Cl)c2Cl)cc(-c2c[nH]c3ccccc23)[nH]c1=O`, the growth is 62.1% (inactive).

`COc1ccc(C(=O)/C=C/c2ccc(OCc3ccc(F)cc3)c(OC)c2)cc1OC`: the growth was -5.63% (active).

Turning to `Cc1nc2sccn2c1-c1nnc(SCc2ccccc2)o1`, the growth is 89.9% (inactive).

Turning to `Nc1cc(-c2c[nH]c3ccc(F)cc23)nc2cc(-c3c[nH]c4ccccc34)nn12`, the growth is -0.0986% (active).

Take `Clc1ccc(CNc2nc(SCCN3CCOCC3)nc3c2cnn3CC(Cl)c2ccc(Br)cc2)cc1` (stereo not given): the growth was -9.78% (active).

For the compound `Cn1cc(-c2cc(N)n3nc(-c4c[nH]c5ccc(F)cc45)cc3n2)c2cc(Br)cnc21`, the growth is 33.2% (inactive).

Turning to `COc1ccc(C2=Nc3c(N)nc(N)nc3NC(c3ccc(Oc4nc(Nc5ccc(F)cc5)nc(N(C)C)n4)c(OC)c3)C2)cc1` (stereo not given), the growth was 32.6% (inactive).

As to `N#Cc1c(-c2ccccc2Cl)cc(-c2ccc3ccccc3c2)[nH]c1=O`, the growth was 71.9% (inactive).
